# In PubChem BioAssay AID1159580 (chemical genetic matrix, 2015):
# The campaign covered roughly 5,500 compounds. About 2,000 (36%) were called active. About 18% were inconclusive and are not listed. This is one part of the list. Values without a mark were called inactive. Cut-off read from the data, not from the text of the source: active = normalized growth mostly below about 0.91 (no sharp cut-off); inconclusive = no clear call, values can overlap the other calls; inactive = mostly above about 0.92.
# Assay: chemical genetic growth profiling, strain panel (AID 1159580);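 note: tested at 20 µM; growth read once vehicle control cultures reached saturation at 30 °C; 1 = growth at the plate median or of vehicle wells; lower values mean less growth of the strain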
# Conditions: growth OD
# [1] = S. cerevisiae deletion strains, locus YGR078C, strain PAC10, active compounds read low
# [2] = S. cerevisiae deletion strains, locus YMR307W, strain GAS1, active compounds read low
# [3] = S. cerevisiae deletion strains, locus YNL153C, strain GIM3, active compounds read low
# [4] = S. cerevisiae deletion strains, locus YAL013W, strain DEP1, active compounds read low
# [5] = S. cerevisiae deletion strains, locus YBR229C, strain ROT2, active compounds read low
# [6] = S. cerevisiae deletion strains, locus YCL061C, strain MRC1, active compounds read low
# [7] = S. cerevisiae deletion strains, locus YDL101C, strain DUN1, active compounds read low
# [8] = S. cerevisiae deletion strains, locus YDL134C, strain PPH21, active compounds read low
# [9] = S. cerevisiae deletion strains, locus YDR150W, strain NUM1, active compounds read low
# [10] = S. cerevisiae deletion strains, locus YEL061C, strain CIN8, active compounds read low
# [11] = S. cerevisiae deletion strains, locus YHR030C, strain SLT2, active compounds read low
# [12] = S. cerevisiae deletion strains, locus YHR087W, strain rtc3, active compounds read low
# [13] = S. cerevisiae deletion strains, locus YJL187C, strain SWE1, active compounds read low
# [14] = S. cerevisiae deletion strains, locus YJR043C, strain POL32, active compounds read low
# [15] = S. cerevisiae deletion strains, locus YJR075W, strain HOC1, active compounds read low
# [16] = S. cerevisiae deletion strains, locus YLR039C, strain RIC1, active compounds read low
# [17] = S. cerevisiae deletion strains, locus YLR058C, strain SHM2 (second series), active compounds read low
# [18] = S. cerevisiae deletion strains, locus YLR085C, strain ARP6, active compounds read low
# [19] = S. cerevisiae deletion strains, locus YLR262C, strain YPT6, active compounds read low
# [20] = S. cerevisiae deletion strains, locus YML094W, strain GIM5, active compounds read low
# [21] = S. cerevisiae deletion strains, locus YMR219W, strain ESC1, active compounds read low
# [22] = S. cerevisiae deletion strains, locus YMR263W, strain SAP30, active compounds read low
# [23] = S. cerevisiae deletion strains, locus YNL298W, strain CLA4 (second series), active compounds read low
# [24] = S. cerevisiae deletion strains, locus YNL322C, strain KRE1, active compounds read low
# [25] = S. cerevisiae deletion strains, locus YNR030W, strain Alg12, active compounds read low
# [26] = S. cerevisiae deletion strains, locus YPL055C, strain LGE1, active compounds read low
# [27] = S. cerevisiae deletion strains, locus YPL241C, strain CIN2, active compounds read low
# [28] = S. cerevisiae deletion strains, locus YPR135W, strain CTF4, active compounds read low
smiles,measurement,setting,value
CNc1cc(NS(=O)(=O)c2ccc(N)cc2)nc(NC)n1,normalized growth,"S. cerevisiae deletion strains, locus YAL040C, strain CLN3, active compounds read low",0.991
same,normalized growth,"S. cerevisiae deletion strains, locus YCL061C, strain MRC1 (second series), active compounds read low",0.986
same,normalized growth,"S. cerevisiae deletion strains, locus YDR363W, strain ESC2, active compounds read low",0.974
same,normalized growth,"S. cerevisiae deletion strains, locus YER002W, strain NOP16, active compounds read low",0.98
same,normalized growth,[1],0.994
same,normalized growth,[2],1
same,normalized growth,[3],1.01
same,normalized growth,"S. cerevisiae deletion strains, locus YNL175C, strain NOP13, active compounds read low",0.993
same,normalized growth,"S. cerevisiae deletion strains, locus YNL197C, strain WHI3, active compounds read low",0.991
same,normalized growth,"S. cerevisiae deletion strains, locus YNL224C, strain SQS1, active compounds read low",0.994
same,normalized growth,"S. cerevisiae deletion strains, locus YOR083W, strain WHI5 (second series), active compounds read low",0.993
CC(C)(C)C(=O)Nc1ccc(F)cc1,normalized growth,[4],1
same,normalized growth,[5],1
same,normalized growth,[6],0.991
same,normalized growth,[7],0.994
same,normalized growth,[8],1.02
same,normalized growth,[9],0.985
same,normalized growth,[10],1.01
same,normalized growth,[1],0.999
same,normalized growth,[11],1.02
same,normalized growth,[12],1
same,normalized growth,[13],1.01
same,normalized growth,[14],1.01
same,normalized growth,[15],0.962
same,normalized growth,[16],1.07
same,normalized growth,[17],1.01
same,normalized growth,[18],1.05
same,normalized growth,[19],1.01
same,normalized growth,[20],1
same,normalized growth,[21],1
same,normalized growth,[22],1
same,normalized growth,[3],0.995
same,normalized growth,[23],1.04
same,normalized growth,[24],0.994
same,normalized growth,[25],1.02
same,normalized growth,"S. cerevisiae deletion strains, locus YOL006C, strain TOP1, active compounds read low",1.01
same,normalized growth,[26],0.946
same,normalized growth,[27],1.01
same,normalized growth,[28],0.956
CC(C)(C)c1ccc(NC(=O)Cc2cc(F)cc(F)c2)cc1,normalized growth,[4],0.993
same,normalized growth,[5],0.995
same,normalized growth,[6],0.97
same,normalized growth,[7],1.02
same,normalized growth,[9],0.902
same,normalized growth,[10],0.997
same,normalized growth,[1],0.979
same,normalized growth,[11],0.988
same,normalized growth,[12],0.984
same,normalized growth,[13],0.985
same,normalized growth,[14],1
same,normalized growth,[15],0.933
same,normalized growth,[16],0.939
same,normalized growth,[17],0.986
same,normalized growth,[18],1.26 [resistant] (active)
same,normalized growth,[19],0.941
same,normalized growth,[20],0.994
same,normalized growth,[21],0.988
same,normalized growth,[22],1
same,normalized growth,[2],1.05
same,normalized growth,[3],0.989
same,normalized growth,[23],0.97
same,normalized growth,[24],0.985
same,normalized growth,[25],0.985
same,normalized growth,[26],0.885
same,normalized growth,[27],0.949
same,normalized growth,[28],1
CCC(=O)Nc1cc(F)ccc1C,normalized growth,[4],0.999
same,normalized growth,[5],1
same,normalized growth,[7],1
same,normalized growth,[8],1
same,normalized growth,[9],0.968
same,normalized growth,[10],0.997
same,normalized growth,[1],1
same,normalized growth,[11],0.985
same,normalized growth,[12],1.01
same,normalized growth,[14],0.985
same,normalized growth,[15],1
same,normalized growth,"S. cerevisiae deletion strains, locus YKL190W, strain CNB1, active compounds read low",1.01
same,normalized growth,[16],1.01
same,normalized growth,[17],1
same,normalized growth,[18],1.02
same,normalized growth,[19],1.01
same,normalized growth,[20],1.01
same,normalized growth,[21],0.997
same,normalized growth,[22],0.996
same,normalized growth,"S. cerevisiae deletion strains, locus YNL128W, strain TEP1, active compounds read low",0.998
same,normalized growth,[3],0.987
same,normalized growth,[23],1.01
same,normalized growth,[24],0.997
same,normalized growth,[25],1.01
same,normalized growth,[26],1.09
same,normalized growth,[27],0.89
same,normalized growth,[28],0.987
same,normalized growth,"S. cerevisiae strains, strain wild type, active compounds read low",1.01
